Reference: PubChem BioAssay (Tox21)
Inconclusive results are not listed. Activity calls are given as the source filed them. Unless noted, the call rests on the fitted dose curve; in most records, active means well fitted curve in the direction sought with a large enough effect in the repeat runs; inconclusive means weak or mixed curves; inactive means no such curve, though single readings can be large; an effect the other way counts as inactive or inconclusive.

What was measured:
[1] = qHTS assay to identify small molecule antagonists of the glucocorticoid receptor (GR) signaling pathway - cell viability counter screen (AID 720693); further: nearly all actives have a fitted effect of over 55% in size
[2] = qHTS assay for identifying genotoxic compounds that show differential cytotoxicity against isogenic chicken DT40 cell lines with known DNA damage response pathways - wild type cell line (AID 743012); further: nearly all actives have a fitted effect of over 60% in size
Summary of the method: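 Parental DNA repair-proficient DT40 cells, 300 per well, were pre-incubated ~0.5 h at 37 C/5% CO2, pin-dosed with compounds in DMSO, then incubated 40 h. Viability was read as CellTiter-Glo luminescence after 30 min at room temperature.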

[3] = qHTS assay for identifying genotoxic compounds that show differential cytotoxicity against isogenic chicken DT40 cell lines with known DNA damage response pathways - Rad54/Ku70 mutant cell line (AID 743015); further: nearly all actives have a fitted effect of over 60% in size
[4] = qHTS assay to identify small molecule antagonists of the androgen receptor (AR) signaling pathway - cell viability counter screen (AID 743033; further: nearly all actives have a fitted effect of over 45% in size)
[5] = qHTS assay to identify small molecule antagonists of the androgen receptor (AR) signaling pathway using the MDA cell line - cell viability counter screen (AID 743041; further: nearly all actives have a fitted effect of over 45% in size)
Summary of the method: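 R1881-driven MDA-kb2 AR-luc cells, 3,000/well, were dosed with library compounds for 16 h; cell health came from CellTiter-Fluor fluorescence in the reporter wells.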

[6] = biological target: Androgen receptor (Homo sapiens) (UniProt P10275); test: qHTS assay to identify small molecule antagonists of the androgen receptor (AR) signaling pathway (AID 743035; active means well fitted inhibition curve with a large enough effect in the signal ratio in the repeat runs, not every such curve was filed as active; the % refers to the signal ratio)
Chain of Androgen receptor (Homo sapiens) (P10275 whole entry, looked up): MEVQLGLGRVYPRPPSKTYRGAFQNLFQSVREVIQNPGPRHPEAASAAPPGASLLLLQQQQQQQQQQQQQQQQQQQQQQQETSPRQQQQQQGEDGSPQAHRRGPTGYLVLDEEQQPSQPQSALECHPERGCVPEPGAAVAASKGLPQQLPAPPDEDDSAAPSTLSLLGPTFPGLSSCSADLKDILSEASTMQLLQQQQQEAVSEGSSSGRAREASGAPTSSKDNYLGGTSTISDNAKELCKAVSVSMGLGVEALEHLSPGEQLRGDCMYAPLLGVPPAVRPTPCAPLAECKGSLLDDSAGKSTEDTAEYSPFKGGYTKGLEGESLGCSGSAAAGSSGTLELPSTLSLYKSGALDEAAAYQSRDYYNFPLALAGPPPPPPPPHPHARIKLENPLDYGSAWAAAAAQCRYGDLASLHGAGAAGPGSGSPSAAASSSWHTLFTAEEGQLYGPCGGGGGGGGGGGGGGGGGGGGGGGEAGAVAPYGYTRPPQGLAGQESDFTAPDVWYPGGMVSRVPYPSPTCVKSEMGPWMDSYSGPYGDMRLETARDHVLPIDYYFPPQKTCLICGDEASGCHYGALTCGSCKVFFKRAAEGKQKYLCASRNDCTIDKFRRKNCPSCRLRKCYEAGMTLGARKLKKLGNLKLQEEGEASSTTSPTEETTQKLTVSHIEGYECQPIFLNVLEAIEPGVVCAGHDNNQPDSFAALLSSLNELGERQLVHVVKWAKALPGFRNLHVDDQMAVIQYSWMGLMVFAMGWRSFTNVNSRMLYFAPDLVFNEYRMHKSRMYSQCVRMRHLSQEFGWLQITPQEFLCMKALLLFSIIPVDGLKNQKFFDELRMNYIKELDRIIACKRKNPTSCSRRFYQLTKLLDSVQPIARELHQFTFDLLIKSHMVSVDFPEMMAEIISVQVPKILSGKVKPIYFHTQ
Summary of the method: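 HEK293 cells stably carrying a UAS-driven beta-lactamase reporter (AR-UAS-bla GripTite) were plated for 4 h at 37C, then given compound and the agonist R1881 and incubated 16 h. Reporter activity was read by LiveBLAzer B/G FRET fluorescence after 2 h at room temperature.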

[7] = biological target: Androgen receptor (Homo sapiens) (UniProt P10275); test: qHTS assay to identify small molecule agonists of the androgen receptor (AR) signaling pathway (AID 743036; active means well fitted activation curve with a large enough effect in the signal ratio in the repeat runs, with a control signal flat, not every such curve was filed as active; the % refers to the signal ratio)
Summary of the method: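 AR-UAS-bla HEK293 cells, plated 4 h before dosing, were treated with compound for 16 h at 37C. beta-Lactamase reporter read after 2 h with LiveBLAzer B/G FRET substrate at room temperature.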

[8] = biological target: Androgen receptor (Homo sapiens) (UniProt P10275); test: qHTS assay to identify small molecule agonists of the androgen receptor (AR) signaling pathway using the MDA cell line (AID 743040; further: nearly all actives have a fitted effect of over 20% in size)
Summary of the method: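 After a 5 h incubation at 37C and 0% CO2, MDA-kb2 reporter cells were dosed with compounds in DMSO and kept 16 h under the same conditions. Luciferase activity was then read as luminescence with ONE-Glo.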

[9] = biological target: Androgen receptor (Homo sapiens) (UniProt P10275); test: qHTS assay to identify small molecule antagonists of the androgen receptor (AR) signaling pathway using the MDA cell line (AID 743042; further: nearly all actives have a fitted effect of over 55% in size)
Summary of the method: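 Antagonist mode: compounds plus R1881 agonist added to MDA-kb2 AR-luc cells, incubated 16 h at 37C. Luciferase reporter luminescence quantified, with multiplexed CellTiter-Fluor readout for cell viability.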

[10] = qHTS assay for identifying genotoxic compounds that show differential cytotoxicity against isogenic chicken DT40 cell lines with known DNA damage response pathways - Rev3 mutant cell line (AID 743014); further: nearly all actives have a fitted effect of over 55% in size

Measured: Potency

C=CC/C=C/C
inactive: [1] | [2] | [3] | [4] | [5]

CC(C)=CCC/C(C)=C/COC=O
inactive: [1] | [2] | [3] | [4] | [5]

CCNC(=O)NCc1cccc(Cl)c1
inactive: [1] | [2] | [3] | [4] | [5]

CC/C=C\CCOC(=O)c1ccccc1O
inactive: [1] | [2] | [3] | [4] | [5]

O/N=C/C=N/O
inactive: [1] | [2] | [3] | [4] | [5]

CC(=O)CC(=O)Nc1ccc(C)cc1C
inactive: [1] | [2] | [3] | [4] | [6] | [7] | [8] | [5] | [9]

Cc1cccc(Cl)c1
inactive: [1] | [2] | [3] | [4] | [5]

CCCCCC(C)O (stereo not drawn)
inactive: [1] | [2] | [3] | [4] | [5]

CCC(=O)c1c(O)cc(O)cc1O
inactive: [1] | [2] | [10] | [3] | [6] | [8] | [5] | [9]

CC1(C)O[C@H]2CC(=O)OC[C@]23[C@H]2CC[C@@]4(C)[C@H](c5ccoc5)OC(=O)[C@H]5O[C@]54[C@]2(C)C(=O)C[C@@H]13
inactive: [1] | [2] | [3] | [4] | [5]

O=Cc1cc2ccccc2o1
inactive: [1] | [2] | [3] | [4] | [5]

CO[C@@]1(NC(=O)Cc2cccs2)C(=O)N2C(C(=O)O)=C(COC(N)=O)CS[C@@H]21
inactive: [1] | [2] | [3] | [4] | [5]

CO/N=C(/C(=O)N[C@@H]1C(=O)N2C(C(=O)[O-])=C(C[n+]3ccn4ncccc43)CS[C@H]12)c1nsc(N)n1
inactive: [1] | [2] | [3] | [4] | [5]

CC1(C)CC(OC(=O)CCCCCCCCC(=O)OC2CC(C)(C)NC(C)(C)C2)CC(C)(C)N1
inactive: [1] | [2] | [3] | [4] | [5]

CC(=O)C1C(=O)C=C(C)OC1=O (stereo not drawn)
inactive: [1] | [10] | [3] | [4] | [5]

O=C(O)CNC(=O)CNC(=O)CNC(=O)CSC(=O)c1ccccc1
inactive: [1] | [10] | [3] | [4] | [5]

C=CCOC(=O)CCCCCC
inactive: [1] | [10] | [3] | [4] | [6] | [8] | [5] | [9]

COC(=O)CCCCC(=O)O
inactive: [1] | [10] | [4] | [5]

N#Cc1ccccc1O
inactive: [1] | [10] | [3] | [4] | [5]

CC1c2ccccc2CN1NC(=O)c1ccc(Cl)c(S(N)(=O)=O)c1 (stereo not drawn)
inactive: [1] | [10] | [3] | [4] | [5]

CCCCCCCCCCCCCCCCCC#N
inactive: [1] | [10] | [3] | [4] | [5]

COC(=O)/C=C\C(=O)O
inactive: [1] | [10] | [3] | [4] | [5]

Cn1nnc2c(C(N)=O)ncn2c1=O
inactive: [1] | [10] | [3] | [4] | [5]

OCCN1CCOCC1
inactive: [1] | [10] | [3] | [4] | [5]

CC(=O)CCC1=C(C)CCCC1(C)C
inactive: [1] | [2] | [4] | [5]

CCO[Si](CC)(OCC)OCC
inactive: [1] | [10] | [3] | [4] | [6] | [8] | [5] | [9]

COc1nc(N)nc2nc[nH]c12
inactive: [1] | [10] | [3] | [4] | [5]

C/C=C(\C)C(C)=O
inactive: [1] | [10] | [3] | [4] | [6] | [7] | [8] | [5] | [9]

OCC1CCC(CO)CC1 (stereo not drawn)
inactive: [1] | [3] | [4] | [6] | [7] | [8] | [5] | [9]

CCCc1ccc(O)cc1
inactive: [1] | [10] | [3] | [4] | [5]

C/C(CC(C)C)=N\O
inactive: [1] | [10] | [3] | [4] | [5]

CCCCCCC1(C)CCC(=O)O1 (stereo not drawn)
inactive: [1] | [10] | [3] | [4] | [5]
